What all share (test): DAPPL (digital affinity profiling via proximity ligation, sequencing); 10 mM Tris-HCl pH 7.5, 50 mM NaCl, 1 mM DTT, 4% glycerol, room temperature, 30 min; GST-TFs on glutathione beads, 16-mer random dsDNA library, 0.1% formaldehyde crosslink after washing; high values mean tight binding
Conditions in all cases: protein: recombinant; tags: N-terminal GST; dsDNA, one strand shown

For assay [1], the target named is T1, FLI1 (Homo sapiens, UniProt Q01543 1-452).
T1 sequence: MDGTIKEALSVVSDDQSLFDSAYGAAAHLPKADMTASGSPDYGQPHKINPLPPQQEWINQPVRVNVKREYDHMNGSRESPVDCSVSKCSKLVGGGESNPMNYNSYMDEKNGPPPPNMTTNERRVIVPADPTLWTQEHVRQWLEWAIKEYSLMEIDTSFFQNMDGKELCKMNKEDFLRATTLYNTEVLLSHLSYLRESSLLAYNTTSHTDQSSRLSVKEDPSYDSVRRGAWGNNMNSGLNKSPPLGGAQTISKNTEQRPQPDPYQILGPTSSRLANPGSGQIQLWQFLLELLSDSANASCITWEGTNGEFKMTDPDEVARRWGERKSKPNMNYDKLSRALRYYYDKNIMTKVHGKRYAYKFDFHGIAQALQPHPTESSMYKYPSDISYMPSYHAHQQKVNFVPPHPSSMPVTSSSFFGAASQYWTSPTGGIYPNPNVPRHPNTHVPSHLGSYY
The method in brief:
(§1)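 Each value of binding signal is a hexamer's read frequency for a factor divided by the same hexamer's frequency in the tag-only sample. Barcoded, bead-captured GST fusions of human transcription factors made in yeast were pooled with that sample and incubated with 200 nmole of a random double-stranded 16-mer DNA library in Tris/NaCl/DTT/glycerol buffer at room temperature for 30 min. Washing, 0.1% formaldehyde crosslinking, proximity ligation, PCR and Illumina NextSeq500 sequencing followed.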

The target of assay [2] is ELF1 (Homo sapiens, UniProt P32519 1-619). The gist of the method:
as §1

Assay [3] deals with T2, SPIC (Homo sapiens, UniProt Q8N5J4 1-248).
T2 sequence: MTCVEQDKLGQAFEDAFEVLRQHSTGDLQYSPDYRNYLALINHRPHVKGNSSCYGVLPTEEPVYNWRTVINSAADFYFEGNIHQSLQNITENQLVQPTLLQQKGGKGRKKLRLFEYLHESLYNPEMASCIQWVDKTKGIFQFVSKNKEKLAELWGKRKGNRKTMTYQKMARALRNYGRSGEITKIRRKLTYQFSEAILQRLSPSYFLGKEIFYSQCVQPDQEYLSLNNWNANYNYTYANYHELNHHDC
The method in brief: as §1

The target of assay [4] is T3, ETV2 (Homo sapiens, UniProt O00321 1-342).
T3 sequence: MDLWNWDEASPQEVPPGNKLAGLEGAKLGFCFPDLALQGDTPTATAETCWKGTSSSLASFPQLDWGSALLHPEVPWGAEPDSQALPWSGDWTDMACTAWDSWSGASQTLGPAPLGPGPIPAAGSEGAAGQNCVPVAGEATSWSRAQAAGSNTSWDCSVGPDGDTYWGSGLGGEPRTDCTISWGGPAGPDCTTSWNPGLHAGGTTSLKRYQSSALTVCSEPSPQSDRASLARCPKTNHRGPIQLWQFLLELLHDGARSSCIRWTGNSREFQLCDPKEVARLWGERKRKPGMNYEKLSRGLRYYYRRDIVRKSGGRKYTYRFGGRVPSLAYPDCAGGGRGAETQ
The method in brief: as §1

Assay [5] concerns the target T4, ERF (Homo sapiens, UniProt P50548 1-548).
T4 sequence: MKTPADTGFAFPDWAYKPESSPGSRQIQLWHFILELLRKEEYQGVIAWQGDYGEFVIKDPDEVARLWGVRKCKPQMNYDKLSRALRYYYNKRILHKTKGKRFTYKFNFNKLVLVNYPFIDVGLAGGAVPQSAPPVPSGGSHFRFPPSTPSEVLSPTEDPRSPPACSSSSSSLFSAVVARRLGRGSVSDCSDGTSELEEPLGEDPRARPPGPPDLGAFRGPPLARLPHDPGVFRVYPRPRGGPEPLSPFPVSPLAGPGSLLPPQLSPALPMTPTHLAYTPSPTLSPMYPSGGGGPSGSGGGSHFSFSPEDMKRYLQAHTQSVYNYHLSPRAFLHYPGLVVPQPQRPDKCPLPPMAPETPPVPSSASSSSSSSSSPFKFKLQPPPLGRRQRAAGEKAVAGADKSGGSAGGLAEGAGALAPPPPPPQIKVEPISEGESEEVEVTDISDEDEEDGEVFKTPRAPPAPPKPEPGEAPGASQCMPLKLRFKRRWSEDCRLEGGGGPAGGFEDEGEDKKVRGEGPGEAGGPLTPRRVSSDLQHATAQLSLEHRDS
The gist of the method:
as §1

Assay [6] concerns the target T5, ETV3L (Homo sapiens, UniProt Q6ZN32 1-361).
T5 sequence: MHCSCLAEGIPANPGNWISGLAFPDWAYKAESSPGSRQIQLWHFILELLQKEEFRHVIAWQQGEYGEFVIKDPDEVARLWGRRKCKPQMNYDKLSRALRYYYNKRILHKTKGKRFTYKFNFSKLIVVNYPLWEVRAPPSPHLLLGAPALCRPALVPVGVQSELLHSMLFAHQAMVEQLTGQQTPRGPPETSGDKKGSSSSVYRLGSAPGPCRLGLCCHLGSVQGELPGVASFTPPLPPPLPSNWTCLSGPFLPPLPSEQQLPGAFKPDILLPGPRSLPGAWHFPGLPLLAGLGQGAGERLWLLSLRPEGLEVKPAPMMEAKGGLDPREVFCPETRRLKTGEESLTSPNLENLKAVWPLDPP
The method in brief: as §1

Assay [7] addresses T6, ETV7 (Homo sapiens, UniProt Q9Y603 1-341).
T6 sequence: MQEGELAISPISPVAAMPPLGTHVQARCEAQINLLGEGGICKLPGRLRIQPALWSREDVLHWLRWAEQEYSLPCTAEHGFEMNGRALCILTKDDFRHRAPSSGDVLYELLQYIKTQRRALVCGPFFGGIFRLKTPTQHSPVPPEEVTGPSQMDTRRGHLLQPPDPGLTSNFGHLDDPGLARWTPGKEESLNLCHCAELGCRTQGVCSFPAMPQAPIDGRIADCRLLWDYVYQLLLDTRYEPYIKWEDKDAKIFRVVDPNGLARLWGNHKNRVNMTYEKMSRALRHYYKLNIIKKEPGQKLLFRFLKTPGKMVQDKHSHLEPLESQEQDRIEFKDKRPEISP
The gist of the method:
as §1

ELF1, sequence (P32519 whole entry): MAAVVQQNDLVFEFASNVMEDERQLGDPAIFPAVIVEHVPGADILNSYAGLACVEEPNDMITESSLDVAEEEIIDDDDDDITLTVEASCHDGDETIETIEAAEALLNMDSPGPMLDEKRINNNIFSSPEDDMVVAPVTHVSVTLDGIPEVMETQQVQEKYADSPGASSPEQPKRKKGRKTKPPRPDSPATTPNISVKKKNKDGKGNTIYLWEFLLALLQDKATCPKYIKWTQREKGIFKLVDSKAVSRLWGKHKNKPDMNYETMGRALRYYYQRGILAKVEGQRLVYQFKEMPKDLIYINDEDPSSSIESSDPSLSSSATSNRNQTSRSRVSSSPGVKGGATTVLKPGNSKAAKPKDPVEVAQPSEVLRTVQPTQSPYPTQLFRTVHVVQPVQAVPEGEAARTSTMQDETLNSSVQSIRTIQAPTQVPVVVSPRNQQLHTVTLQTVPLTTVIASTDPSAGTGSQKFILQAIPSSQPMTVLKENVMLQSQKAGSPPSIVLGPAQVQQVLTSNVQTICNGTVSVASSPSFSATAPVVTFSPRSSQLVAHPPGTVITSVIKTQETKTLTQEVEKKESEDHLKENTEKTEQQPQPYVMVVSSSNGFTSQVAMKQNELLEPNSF

GCGTTG: the binding signal in assay [1] is 1.1 fold enrichment (6-mer frequency, TF over GST control); in assay [2] it was 1.01 fold enrichment (6-mer frequency, TF over GST control); in assay [3] it was 1.03 fold enrichment (6-mer frequency, TF over GST control); in assay [4] it was 1.01 fold enrichment (6-mer frequency, TF over GST control); in assay [5], 1.12 fold enrichment (6-mer frequency, TF over GST control); in assay [6], 1.03 fold enrichment (6-mer frequency, TF over GST control). Moreover, the binding signal in assay [7] is 1.01 fold enrichment (6-mer frequency, TF over GST control).

For the origin of these results see article PMC7862700, “An all-to-all approach to the identification of sequence-specific readers for epigenetic DNA modifications on cytosine”.
